Assay outcomes deposited in PubChem by several laboratories.
HUVEC tox IL1B = HUVEC cytotoxicity counter-screen, IL-1B stimulated; AID 845; cell count reduction, % at 2 µM; HUVEC cell count loss, Hoechst imaging; 94,000 compounds, 0.41% hits;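 active = cell count reduction more than 3 SD above the screen-wide mean, cut at about 70% in these data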;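 also: normalized per plate to untreated control cells as the no-loss baseline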
IL1B NFkB pot = enhances IL-1B driven NFkB nuclear translocation | HUVEC IL-1B NFkB p65 nuclear translocation imaging | 94,000 compounds, 0.3% hits | AID 819 | activation, % at 2 µM;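 active = activation above 40%, about the mean plus 3 SD, also judged a hit on visual image review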;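 also: percent activation is computed from the nuclear over cytoplasmic p65 intensity ratio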
IL1B NFkB inh = blocks IL-1B driven NFkB nuclear translocation in HUVEC cells; inhibition, % at 2 µM; 94,000 compounds, 0.43% hits; HUVEC IL-1B NFkB p65 nuclear translocation imaging;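 active = inhibition above about 30% together with a positive call from visual inspection of the well image, limit read from the data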;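 also: nuclear over cytoplasmic p65 intensity ratio measured by imaging; 0% = IL-1B stimulated DMSO wells and 100% = unstimulated DMSO wells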
sEH inh = inhibitors of human soluble epoxide hydrolase; P34913; recombinant human sEH enzymatic activity assay; inhibition, % at 2 µM; 91,000 compounds, 0.34% hits; in the data active = inhibition above about 80%
Cav32 inh = inhibitors of human Cav3.2 T-type calcium channel. O95180. Cav3.2-expressing cells, Fluo-4 calcium fluorescence FDSS; hits give low values. B-score at 10 µM. 100,000 compounds, 4% hits. AID 449739;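 active = single-dose well whose peak fluorescence ratio is a statistical outlier from its plate by either plate-standardised score or position-corrected B-score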
sEH activator = soluble epoxide hydrolase (human) activation; P34913; purified human sEH enzymatic activity, activator screen; activation, % at 2 µM; 91,000 compounds, 0.04% hits; AID 717; in the data active = activation above about 37%
* marks the source's active call; other numbers are inactive results; / = no result given. Hits are enriched below; roughly 4.6% of the tested compounds scored in any of these assays.

SMILES	HUVEC tox IL1B	IL1B NFkB pot	IL1B NFkB inh	sEH inh	Cav32 inh	sEH activator
COc1ccc(/C=N/NC(=O)c2ccc(Cn3cc([N+](=O)[O-])cn3)o2)cc1O	1.4	-15.9	15.9	14.0	-0.047	-12.4
O=C(Cc1cccs1)N(Cc1ccco1)C1(C(=O)NC2CCCCC2)CCCCC1	7.5	5.9	-5.9	6.7	-7.14*	-8.9
CC(C)(C)OC(=O)N1CCC[C@H]1c1nnc(SCc2ccc(Cl)cc2Cl)o1	-63.6	18.5	-18.5	-13.6	-5.78*	10.6
CCn1c(COc2ccccc2C)nnc1SCC(=O)CC(=O)Nc1ccccc1	11.3	-4.8	4.8	-0.6	-4.99*	-0.6
CC1=C(C(=O)OC2CCCCC2)C(c2ccco2)n2ncnc2N1 (centres undefined)	-7.0	-4.3	4.3	29.4	0.0745	-26.4
Cc1cc(Oc2ccccc2)nc(SCC(=O)Nc2ccc(Cl)cc2Cl)n1	-8.1	20.1	-20.1	-5.5	-5.82*	5.6
Cc1noc(/C=C/N(C)C)c1S(=O)(=O)N1CCCC(C(=O)NCCC2=CCCCC2)C1 (centres undefined)	-34.6	12.2	-12.2	87.7*	/	-87.8
CCCCCn1c(=O)c(Cc2ccccc2)c(O)c2ccccc21	/	/	/	-0.1	-0.63	1.4
N#Cc1cccc(C(c2nnnn2C2CCCC2)N2CCC(Cc3ccccc3)CC2)c1 (centres undefined)	24.0	2.8	-2.8	-9.1	-7*	10.7
CCN1CCN(c2c(C(=O)c3ccc(OC)cc3)cnc3ccccc23)CC1	/	/	/	/	-0.282	/
COc1ccccc1NC(=O)CSc1nnnn1-c1ccc(C)cc1	-18.8	41.4*	-41.4	-2.4	-2.64	8.1
COc1ccc(NC(=S)NCCc2ccccc2)c(OC)c1	5.3	-10.3	10.3	3.5	-0.0301	-1.7
Cc1cc(Cl)ccc1OCC(=O)Nc1nc(-c2cccs2)cs1	11.7	0.0	0.0	0.5	-3.17	-0.6
CCn1c(COc2ccccc2C)nnc1SCC(=O)Nc1cc(C)on1	-7.3	13.6	-13.6	-14.3	0.0601	13.7
COc1ccc(CNS(=O)(=O)c2cccc(S(=O)(=O)N3CCOCC3)c2)cc1	2.7	24.5	-24.5	1.9	-4.41*	-3.6
CCN(CCNC(=O)c1ccc2nc(-c3ccccc3NC(C)=O)c(=O)[nH]c2c1)c1ccccc1	3.0	8.9	-8.9	/	0.707	/
Brc1cccc(-c2n[nH]c(-c3ccccc3)n2)c1	-13.7	24.4	-24.4	20.8	/	-17.7
Cc1cc(Cl)c(S(=O)(=O)N2CCN(c3ccc(F)cc3)CC2)cc1OCC(=O)NC1CCCCC1	-3.5	33.9	-33.9	-1.6	-5.22*	3.6
Cc1ccc(C(O)P(=O)(OC2CCCCC2)OC2CCCCC2)cc1 (centres undefined)	-11.3	5.0	-5.0	2.5	-4.21*	-3.6
Cc1ccccc1NC(=S)NC(=O)CCc1ccccc1	17.8	10.2	-10.3	6.7	-4*	-2.8
COc1ccc(C(=O)NC2CC3CCCC(C2)N3CC(C)C)cc1OC (centres undefined)	-18.0	4.7	-4.7	-15.5	0.0647	15.6
CCNc1cc2oc(=O)c(CN3CCOCC3)c(C)c2cc1C	7.7	3.2	-3.2	-5.7	-0.601	6.0
CCN1CCN(C(=O)c2ccc(NS(=O)(=O)c3ccccc3)cc2)CC1	/	/	/	-10.8	0.316	13.8
O=C(CN1CCc2ccccc2C1)Nc1ccccc1N1CCCCCC1	-6.0	-1.5	1.5	8.8	-3.32*	-10.1
Cn1cccc1Cc1nnc(SCC(=O)Nc2ccccc2F)n1-c1ccc(F)cc1	-0.9	2.9	-2.9	19.9	-2.43	-19.9
SMILES	HUVEC tox IL1B	IL1B NFkB pot	IL1B NFkB inh	sEH inh	Cav32 inh	sEH activator
c1coc(CNc2nc(N3CCCCC3)nc3ccccc23)c1	/	/	/	/	-4.34*	/
CCC(C)(C(=O)NC1CCCCC1)N(C)C(=O)c1ccccn1 (centres undefined)	-2.6	7.9	-7.9	-0.1	0.619	1.6
Cc1cc(C)c(NC(=O)C(C)c2cccc(C(=O)c3ccccc3)c2)c(C)c1 (centres undefined)	/	/	/	-14.0	-5.51*	14.0
Nc1ccccc1C(=O)N(Cc1ccccc1)Cc1ccccc1	-2.9	1.5	-1.5	0.3	-5.75*	4.7
COc1ccc([N+](=O)[O-])cc1C1NN=C(c2ccccc2O)S1 (centres undefined)	3.7	-33.0	33.0*	-0.5	-3.68*	0.5
O=C(c1ccccc1)N1CCN2C(=O)c3ccccc3C12c1ccc(Cl)cc1 (centres undefined)	-6.3	-3.5	3.5	5.0	-8.39*	-3.7
Cc1ccc(-c2csc(N(CCc3ccccc3)C(=O)COc3ccccc3)n2)cc1	-0.4	-5.7	5.7	2.7	-1.78	-0.3
Cn1c(=O)c(NCCO)c2c3c(cccc31)C(=O)c1ccccc1-2	-31.6	25.4	-25.4	-6.4	-8.98*	4.3
COc1cccc(C(=O)NC(C)C(c2cccs2)N2CCOCC2)c1 (centres undefined)	4.4	35.9	-35.9	14.2	0.045	-15.1
CCOc1ccc(NS(=O)(=O)c2ccc(SC)cc2)cc1	-2.1	12.7	-12.7	-3.6	-5.87*	3.7
CC(C)Cn1c(C(C)C)nc([N+](=O)[O-])c1Sc1ccc(Cl)cn1	-7.8	0.5	-0.5	4.0	-5.81*	-3.9
Cc1cc(C)cc(NC(=O)CN2CCc3ccccc3C2)c1	1.3	12.4	-12.4	-0.4	-2.99	4.0
Cc1cc(C)c(S(=O)(=O)c2ccccc2C(=O)O)c(C)c1	2.6	-5.7	5.7	0.3	0.33	2.5
CCCC(=O)N1CCN(c2nc(CC(C)C)c3c(c2C#N)CCC3)CC1	-245.9	1.8	-1.8	2.4	-5.51*	0.9
COc1ccc(-c2cc(C(F)(F)F)nc(-n3cc(Br)cn3)n2)cc1	10.5	53.7*	-53.7	-16.4	-0.133	15.9
Cc1cc(C(=O)Cn2nnc(-c3ccc(Cl)cc3)n2)c(C)n1CC1CCCO1 (centres undefined)	19.9	7.0	-7.0	-2.0	-5.21*	1.6
COc1cc(-c2c(C#N)c(N)nc3c2c(C)nn3-c2ccc(C)c(C)c2)cc(OC)c1OC	/	/	/	/	-4.82*	/
CCCCn1c(=O)n(CC(=O)Nc2ccc(OC)c(Cl)c2)c(=O)c2c1nc(CO)n2CCC	0.6	12.3	-12.3	3.9	-5.51*	-4.7
CCCOC(=O)c1ccc(NC(=O)CCOc2ccccc2)cc1	7.8	3.4	-3.4	13.0	-3.99*	-11.8
Cc1ccc2c(c1)c(C)c(C)n2CC(O)Cn1nnc2ccccc21 (centres undefined)	8.4	-3.2	3.2	2.8	-4.74*	-1.6
CCn1c(N2CCN(CC(=O)c3c[nH]c4ccccc34)CC2)nc2c1c(=O)[nH]c(=O)n2C	8.9	16.7	-16.7	-8.1	2.42	7.7
COc1ccc(-c2csc(N3CCC(C(N)=O)(N4CCCCC4)CC3)n2)cc1	-13.6	-6.0	6.0	16.9	-1.02	-13.9
CCOC(=O)c1c(NC(=O)c2cccs2)sc2c1CCCC2	6.7	12.0	-12.0	1.5	-0.0432	-3.2
CCCCOc1ccc(N(CC(=O)NC2CCCC2)C(=O)CCC(=O)Nc2ccccn2)cc1	/	/	/	9.2	0.0247	-10.9
